Experimental data from PubChem BioAssay (NCI).
Compounds without any hit were thinned out: in the full panel of roughly 79,000, 15% have a hit. Calls of active or inactive are those of the source. Rule as the data show it: active = growth inhibition above about 70%; inactive = the rest.

Assay: NCI Yeast Anticancer Drug Screen. Data for the rad50 strain (AID 155);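 also: 0% = growth of vehicle-only cultures of the same strain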
Settings: S. cerevisiae rad50 strain growth inhibition; at 50.0 µM; hits give high values
Procedure, shortened: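 Growth of the mutant yeast was measured after compound exposure and referenced to vehicle-treated cultures.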

| SMILES | growth inhibition |
| --- | --- |
| O=C(O)CCCCCCCCCCOc1ccc(Cl)cc1Cl | 98% (active) |
| C=C(CN1CCCC1)C(=O)c1ccc(OC)cc1 | 3.25% (inactive) |
| CNC(=O)OCc1c(COC(=O)NC)c(-c2ccc(OC)cc2)n2c1CCC2 | 28.4% (inactive) |
| CCCCC(=S)N1CCN(c2ccccc2)CC1 | 90.3% (active) |
| CCN(CC)C(=S)N/N=C/c1cc(OC)ccc1O | 69.9% (inactive) |
| COc1ccc2c(c1)CN1C(CCC3c4ccccc4NC31)C2 (stereo not given) | 88.5% (active) |
| CCCCC(=O)N/N=C(\C)[C@]1(O)Cc2c(O)c3c(c(O)c2[C@@H](OC2CC(N)C(O)C(C)O2)C1)C(=O)c1c(OC)cccc1C3=O (stereo not given in full) | 98.7% (active) |
| C=C1C(=O)C23OC2C1CCC(=O)C1(C)CC[C@H](OC(C)=O)C(C)(C)[C@H]1CC3O (stereo not given in full) | 99.2% (active) |
| Cc1nc(N)sc1N=Nc1ccc(Cl)cc1Cl | 82.5% (active) |
| O=C(O)c1cc2c3ccccc3sc2c2ccccc12 | 55.4% (inactive) |
| COc1ccc2c(c1)C(Br)CCC(Br)C2=O (stereo not given) | 47.6% (inactive) |
| Cc1cc(OCCl)ccc1[N+](=O)[O-] | 30.4% (inactive) |
| COC(=O)c1nnc(C(=O)OC)c2c1[nH]c1ccccc12 | 79% (active) |
| O=S(Nc1ccccc1Br)c1ccccc1 (stereo not given) | 22.2% (inactive) |
| Cc1c2c(c(C)c3c1OC(C)(C)CC3)OC(C)(C)CC2 | 34.6% (inactive) |
| O=c1cc(CSc2ccc(Cl)cc2)occ1O | 44.5% (inactive) |
| Cc1ccc2c(c1)[n+]([O-])c(N)n[n+]2[O-] | 75.7% (active) |
| CC(=O)c1c2c(cc3c1CC1(C3)Cc3cc4c(c(C(=O)O)c3C1)CCC4)CCC2 (stereo not given) | 84% (active) |
| CCCCCCCCCCC(NC(C)=O)(C(=O)OCC)C(=O)OCC | 97.5% (active) |
| Cc1nc2c(cnn2C)cc1CCc1ccccc1 | 14.7% (inactive) |

| SMILES | growth inhibition |
| --- | --- |
| CCc1cccc(C)c1NC(=O)C(=O)CC(=O)c1ccccc1Cl | 72% (active) |
| COc1nc(N)c(N=O)c(OCc2ccccc2)n1 | 89% (active) |
| O=C1O/C(=C2\OC(=O)c3ccccc32)c2ccccc21 | -13.4% (inactive) |
| Cc1ccc(O)c(C(C)(C)c2ccccc2)c1 | 99.5% (active) |
| CCOC(=O)NN(C(=O)OCC)c1ccc(N=Nc2ccc(OC)cc2)n1C | 46% (inactive) |
| S=C(NCc1ccccc1)[S][Sb]([S]C(=S)NCc1ccccc1)[c]1ccccc1 | 95.8% (active) |
| O=CCCCc1cc2c(cc1Br)CCC2 | 60.9% (inactive) |
| CCC(C)CNCCCCCNc1cc(OC)cc2cccnc12 (stereo not given) | 45.5% (inactive) |
| CNC(=O)NC(c1cc(OC)c(OC)c(OC)c1)c1cc2c(cc1O)OCO2 (stereo not given) | 17.2% (inactive) |
| CCCCCCCSCc1nc2ccccc2c(C)[n+]1[O-] | 96.7% (active) |
| Cc1[nH]c(=O)[nH]c(=O)c1CN(C)Cc1cc(Cl)cc(Cl)c1O | 53.1% (inactive) |
| O=C(N/C(=C\c1cccc([N+](=O)[O-])c1)c1nc2ccccc2s1)c1ccccc1 | 98.5% (active) |
| CC1NS(=O)(=O)N(C)C1=O (stereo not given) | 3.05% (inactive) |
| Cc1csc2[n+]1C(=O)/C(=C\c1ccc([N+](=O)[O-])cc1)S2 | 69.6% (inactive) |
| CC(C)c1ccc2c(c1)CCC1C(C)(C(=O)O)CCCC21C (stereo not given) | 95.1% (active) |
| COc1ncnc2nc(SC)[nH]c12 | 99.7% (active) |
| CCN(CC)C(=O)CCCCC(=O)OC(C)C | -2.2% (inactive) |
| CC(=O)O/N=C1/CCC2C3CC=C4CC(OC(C)=O)CCC4(C)C3CCC12C (stereo not given) | 68.8% (inactive) |
| Clc1ccc(CNc2ccc(Br)cc2)cc1 | 94.5% (active) |
| Cc1cnc(C#N)c(C#N)n1 | 35.6% (inactive) |

Assay: NCI Yeast Anticancer Drug Screen. Data for the mec2-1 strain (AID 157)
Settings: S. cerevisiae mec2-1 strain, at 5.0 µM (retest, dose inferred, filed as 0.5), hits give high values
Procedure, shortened: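 Strain: mec2-1 (DNA repair/cell cycle alteration). Compound exposure, then growth measured; inhibition expressed relative to vehicle.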

| SMILES | growth inhibition |
| --- | --- |
| O=C(O)CCCCCCCCCCOc1ccc(Cl)cc1Cl | -2% (inactive) |
| C=C(CN1CCCC1)C(=O)c1ccc(OC)cc1 | 7% (inactive) |
| CNC(=O)OCc1c(COC(=O)NC)c(-c2ccc(OC)cc2)n2c1CCC2 | 19% (inactive) |
| CCCCC(=S)N1CCN(c2ccccc2)CC1 | 10% (inactive) |
| CCN(CC)C(=S)N/N=C/c1cc(OC)ccc1O | -43% (inactive) |
| COc1ccc2c(c1)CN1C(CCC3c4ccccc4NC31)C2 (stereo not given) | -5% (inactive) |
| CCCCC(=O)N/N=C(\C)[C@]1(O)Cc2c(O)c3c(c(O)c2[C@@H](OC2CC(N)C(O)C(C)O2)C1)C(=O)c1c(OC)cccc1C3=O (stereo not given in full) | -12% (inactive) |
| C=C1C(=O)C23OC2C1CCC(=O)C1(C)CC[C@H](OC(C)=O)C(C)(C)[C@H]1CC3O (stereo not given in full) | 92% (active) |
| Cc1nc(N)sc1N=Nc1ccc(Cl)cc1Cl | 1% (inactive) |
| O=C(O)c1cc2c3ccccc3sc2c2ccccc12 | -3% (inactive) |
| COc1ccc2c(c1)C(Br)CCC(Br)C2=O (stereo not given) | -48% (inactive) |
| Cc1cc(OCCl)ccc1[N+](=O)[O-] | -2% (inactive) |
| COC(=O)c1nnc(C(=O)OC)c2c1[nH]c1ccccc12 | 2% (inactive) |
| O=S(Nc1ccccc1Br)c1ccccc1 (stereo not given) | -2% (inactive) |
| Cc1c2c(c(C)c3c1OC(C)(C)CC3)OC(C)(C)CC2 | -13% (inactive) |
| O=c1cc(CSc2ccc(Cl)cc2)occ1O | -2% (inactive) |
| Cc1ccc2c(c1)[n+]([O-])c(N)n[n+]2[O-] | 1% (inactive) |
| CC(=O)c1c2c(cc3c1CC1(C3)Cc3cc4c(c(C(=O)O)c3C1)CCC4)CCC2 (stereo not given) | 56% (inactive) |
| CCCCCCCCCCC(NC(C)=O)(C(=O)OCC)C(=O)OCC | -3% (inactive) |
| Cc1nc2c(cnn2C)cc1CCc1ccccc1 | 3% (inactive) |

| SMILES | growth inhibition |
| --- | --- |
| CCc1cccc(C)c1NC(=O)C(=O)CC(=O)c1ccccc1Cl | -1% (inactive) |
| COc1nc(N)c(N=O)c(OCc2ccccc2)n1 | 99% (active) |
| O=C1O/C(=C2\OC(=O)c3ccccc32)c2ccccc21 | 0% (inactive) |
| Cc1ccc(O)c(C(C)(C)c2ccccc2)c1 | -5% (inactive) |
| CCOC(=O)NN(C(=O)OCC)c1ccc(N=Nc2ccc(OC)cc2)n1C | -25% (inactive) |
| S=C(NCc1ccccc1)[S][Sb]([S]C(=S)NCc1ccccc1)[c]1ccccc1 | 2% (inactive) |
| O=CCCCc1cc2c(cc1Br)CCC2 | 14% (inactive) |
| CCC(C)CNCCCCCNc1cc(OC)cc2cccnc12 (stereo not given) | 35% (inactive) |
| CNC(=O)NC(c1cc(OC)c(OC)c(OC)c1)c1cc2c(cc1O)OCO2 (stereo not given) | -1% (inactive) |
| CCCCCCCSCc1nc2ccccc2c(C)[n+]1[O-] | 3% (inactive) |
| Cc1[nH]c(=O)[nH]c(=O)c1CN(C)Cc1cc(Cl)cc(Cl)c1O | -8% (inactive) |
| O=C(N/C(=C\c1cccc([N+](=O)[O-])c1)c1nc2ccccc2s1)c1ccccc1 | 29% (inactive) |
| CC1NS(=O)(=O)N(C)C1=O (stereo not given) | 6% (inactive) |
| Cc1csc2[n+]1C(=O)/C(=C\c1ccc([N+](=O)[O-])cc1)S2 | 21% (inactive) |
| CC(C)c1ccc2c(c1)CCC1C(C)(C(=O)O)CCCC21C (stereo not given) | 8% (inactive) |
| COc1ncnc2nc(SC)[nH]c12 | 1% (inactive) |
| CCN(CC)C(=O)CCCCC(=O)OC(C)C | -2% (inactive) |
| CC(=O)O/N=C1/CCC2C3CC=C4CC(OC(C)=O)CCC4(C)C3CCC12C (stereo not given) | 16% (inactive) |
| Clc1ccc(CNc2ccc(Br)cc2)cc1 | 3% (inactive) |
| Cc1cnc(C#N)c(C#N)n1 | -1% (inactive) |
